Drawing on PubChem BioAssay (EPA / NIEHS), this text covers outcome and AC50 for 15 compounds.

Experiment [1] has as its target Transcription factor E2F1 (Homo sapiens) (UniProt Q01094). As to the kind of experiment: ATG_E2F_CIS: Attagene CIS-FACTORIAL HepG2 Assay for human E2F Transcription Factor 1 (AID 2282935). The settings on record: HepG2 Attagene cis-reporter, E2F reporter RNA transcripts; actives raise or lower the signal. The gist of the method: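 Transient MRTU transfection of HepG2; 24 h compound exposure; RNA → oligo(dT) RT → PCR → FAM label → HpaI cut → CE fluorescence. Gain/loss of signal fit against DMSO.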

Experiment [2] is described as follows: ATG_E_Box_CIS: Attagene CIS-FACTORIAL HepG2 Assay for human Enhancer Box (E-box) (AID 2282936). The conditions noted are these: HepG2 E-box cis-reporter transcription, actives raise or lower the signal. The gist of the method: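 Transiently transfected HepG2, endogenous TF-driven reporters, 24 h dosing. Readout: RT-PCR plus capillary electrophoresis of fluorescent reporter fragments. Gain or loss of signal fitted bidirectionally against DMSO baseline.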

A short description of experiment [3]: ATG_M_61_CIS: Attagene CIS-FACTORIAL HepG2 Assay for M61 Transcription Factor (Internal Marker) (AID 2282937). The settings on record: HepG2 Attagene CIS-FACTORIAL M61 internal marker reporter; actives raise or lower the signal. The essentials: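 Transfect HepG2 with MRTUs; dose 24 h; isolate RNA; reverse-transcribe with DNase I treatment; PCR-amplify, FAM-label and cut with HpaI for 2 h at 37 C; resolve by CE. Bidirectional fitting against DMSO.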

Experiment [4] can be described thus: ATG_EGR_CIS: Attagene CIS-FACTORIAL HepG2 Assay for human Early Growth Response 1 (EGR1) (AID 2282938). The conditions noted are these: HepG2 Attagene CIS-FACTORIAL EGR reporter mRNA; actives raise or lower the signal. The essentials:
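After a 24 h treatment of transiently transfected HepG2 cells, total RNA was reverse-transcribed and reporter sequences PCR-amplified, labelled and run on capillary electrophoresis. Reporters sit under cis-regulatory promoters sensing endogenous factors.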

Experiment [5] can be described thus: ATG_M_19_CIS: Attagene CIS-FACTORIAL HepG2 Assay for M19 Transcription Factor (Internal Marker) (AID 2282939). The settings on record: HepG2 Attagene CIS-FACTORIAL M19 internal marker reporter; actives raise or lower the signal. The essentials:
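Chemical-treated HepG2 (24 h) with MRTU constructs; reporter transcripts detected by fluorescent RT-PCR fragment analysis on capillary electrophoresis. Internal background marker, DMSO as baseline.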

The nature of experiment [6]: ATG_ERE_CIS: Attagene CIS-FACTORIAL HepG2 Assay for Estrogen Response Element (ERE) (AID 2282940). The conditions noted are these: HepG2 ERE cis-reporter, Attagene RNA transcript; actives raise or lower the signal. The essentials:
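Human liver cells (HepG2) bearing transiently transfected, promoter-regulated reporter units were exposed 24 h. Reporter mRNA induction was detected by capillary electrophoresis of labelled RT-PCR products and fitted bidirectionally to DMSO.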

Experiment [7] is described as follows: ATG_Ets_CIS: Attagene CIS-FACTORIAL HepG2 Assay for human Erythroblast Transformation Specific (ETS) (AID 2282941). The conditions noted are these: HepG2 ETS cis-reporter transcription, actives raise or lower the signal. The essentials:
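RT-PCR/capillary electrophoresis fluorescence read-out of reporter mRNA; HepG2 transient multi-reporter transfection; 24 h compound exposure; gain or loss of signal fitted bidirectionally relative to DMSO.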

Experiment [8] in a line: ATG_FoxO_CIS: Attagene CIS-FACTORIAL HepG2 Assay for human Forkhead box O (FoxO) (AID 2282943). The conditions noted are these: HepG2 Attagene cis-reporter, FoxO element, mRNA; actives raise or lower the signal. The essentials:
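Transfected HepG2 reporter cells exposed to test chemical for 24 h; reporter RNA measured by reverse transcription, PCR and fluorescent capillary electrophoresis; curves fitted for increases and decreases against DMSO.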

The nature of experiment [9]: ATG_GATA_CIS: Attagene CIS-FACTORIAL HepG2 Assay for human GATA Binding Protein (AID 2282944). The settings on record: HepG2 GATA cis-element reporter, Attagene multiplex mRNA; actives raise or lower the signal. The essentials: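 Transfected cis-reporter HepG2 cells were treated with chemicals for 24 hours. Total RNA was then converted to cDNA, amplified with reporter-specific primers and analysed by fluorescent capillary electrophoresis, using DMSO-treated wells as baseline.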

Experiment [10] concerns the target Hepatocyte nuclear factor 3-beta (Homo sapiens) (UniProt Q9Y261). As to the kind of experiment: ATG_FoxA2_CIS: Attagene CIS-FACTORIAL HepG2 Assay for human Forkhead box A2 (FOXA2) (AID 2282942). The conditions noted are these: HepG2 cis-reporter transcription factor activity, 24 h; actives raise or lower the signal. The gist of the method: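 24 h dosing of HepG2 bearing cis-reporter constructs; mRNA readout by RT-PCR/CE fluorescence; bidirectional fit, DMSO baseline.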

Each structure is given as a SMILES string. Calls of active or inactive are those of the source. How the source made its calls: active means hit-call score of the fitted dose curve at least 0.9, where 1 is the maximum; inactive means score below 0.9.

Sequence of Transcription factor E2F1 (Homo sapiens) (Q01094 whole entry, looked up): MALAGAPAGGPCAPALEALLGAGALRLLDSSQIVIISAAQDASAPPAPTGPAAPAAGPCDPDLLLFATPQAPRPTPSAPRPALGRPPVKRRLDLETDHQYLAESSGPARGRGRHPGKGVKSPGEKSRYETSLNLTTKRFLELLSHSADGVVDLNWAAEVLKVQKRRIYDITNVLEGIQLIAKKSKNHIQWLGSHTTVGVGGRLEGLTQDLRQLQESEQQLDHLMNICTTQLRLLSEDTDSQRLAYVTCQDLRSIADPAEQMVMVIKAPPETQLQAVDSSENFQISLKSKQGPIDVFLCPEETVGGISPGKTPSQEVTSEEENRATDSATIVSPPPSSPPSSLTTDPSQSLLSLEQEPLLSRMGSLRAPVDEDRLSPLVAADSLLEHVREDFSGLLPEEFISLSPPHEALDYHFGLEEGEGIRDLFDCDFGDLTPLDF
Sequence of Hepatocyte nuclear factor 3-beta (Homo sapiens) (Q9Y261 whole entry, looked up): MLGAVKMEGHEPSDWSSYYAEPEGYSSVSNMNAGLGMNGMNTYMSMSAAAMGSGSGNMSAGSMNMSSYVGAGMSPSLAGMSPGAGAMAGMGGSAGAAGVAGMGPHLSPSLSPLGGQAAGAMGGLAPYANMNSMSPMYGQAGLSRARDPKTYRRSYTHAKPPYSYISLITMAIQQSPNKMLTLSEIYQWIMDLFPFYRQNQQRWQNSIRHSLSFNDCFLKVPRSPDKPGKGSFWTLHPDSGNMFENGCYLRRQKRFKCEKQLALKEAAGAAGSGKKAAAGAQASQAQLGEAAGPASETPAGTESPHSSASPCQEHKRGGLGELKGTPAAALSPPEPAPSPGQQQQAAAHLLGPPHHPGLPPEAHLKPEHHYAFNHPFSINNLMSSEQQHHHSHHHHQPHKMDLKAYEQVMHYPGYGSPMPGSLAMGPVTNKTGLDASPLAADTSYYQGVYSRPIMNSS

One may read the AC50 as the concentration at which the activity in the assay is half-maximal. Consider `O=C(C=Cc1ccccc1)OCCCc1ccccc1`, for which the result in experiment [1], in [2], in [3], in experiment [4], in experiment [5] and in experiment [7] was inactive. For the same compound, the call in experiment [8] and in [9] was inactive. In experiment [6], the AC50 was 29.7 µM (active).
For the compound `CCCCN(CCCC)CCCCCCN(CCCC)CCCC`, the outcome in [1], in experiment [2], in experiment [3], in [4], in experiment [5] and in [6] was inactive. Besides, the compound was classed as inactive in [7], in experiment [8] and in experiment [9].
For `O=C(O)C1=NN(c2ccc(S(=O)(=O)O)cc2)C(=O)C1`, the outcome in experiment [1], in experiment [2], in experiment [3], in [4], in experiment [5] and in [6] was inactive. Besides, the result in experiment [7], in experiment [10], in [8] and in experiment [9] was inactive.
Regarding `CC(C)OB(OC(C)C)OC(C)C`, the call in experiment [1], in experiment [2], in experiment [3], in experiment [4], in [5] and in experiment [6] was inactive. The compound was classed as inactive in experiment [7], in experiment [10], in experiment [8] and in [9].
For the compound `NS(=O)(=O)c1cc(C(=O)O)c(NCc2ccco2)cc1Cl`, the result in experiment [1], in experiment [2], in experiment [3], in [4], in experiment [5] and in experiment [6] was inactive. Besides, the compound was classed as inactive in experiment [7], in experiment [8] and in experiment [9].
As to `C=C(C)C(=O)OCCN(C)C`, the call in [1], in experiment [2], in [3], in experiment [4], in experiment [5] and in experiment [6] was inactive. Further, the result in experiment [7], in experiment [8] and in experiment [9] was inactive.
For the compound `CCCCCCCCCC(=O)OCC`, the compound was classed as inactive in experiment [1], in experiment [2], in experiment [3], in [4], in [5] and in experiment [6]. Besides, the compound was called inactive in [7], in experiment [8] and in experiment [9].
Turning to `Nc1ccc(N)c([N+](=O)[O-])c1`, the outcome in experiment [1], in experiment [2], in experiment [3], in [4], in [5] and in [7] was inactive. Besides, the outcome in experiment [10], in experiment [8] and in [9] was inactive. For the same compound, the AC50 in experiment [6] is 41.6 µM (active) [middle of 5 runs].
In the case of `CC(C)N(c1ccccc1)C(C)C`, the call in [1], in experiment [2], in experiment [3], in [4], in experiment [5] and in experiment [6] was inactive. Further, the outcome in experiment [7], in experiment [10], in [8] and in experiment [9] was inactive.
For `Cc1cccc(C)c1`, the call in experiment [1], in experiment [2], in [3], in experiment [4], in experiment [5] and in experiment [6] was inactive. Besides, the outcome in experiment [7], in [8] and in [9] was inactive.
Take `C=C(C)C(N)=O`: the compound was classed as inactive in experiment [1], in experiment [2], in experiment [3], in experiment [4], in experiment [5] and in experiment [6]. Besides, the compound was called inactive in experiment [7], in experiment [10], in experiment [8] and in [9].
`CCC(C)COC(=O)CC(C)C` (stereo not drawn): the compound was called inactive in experiment [1], in experiment [2], in experiment [3], in experiment [4], in experiment [5] and in experiment [6]. Further, the compound was called inactive in [7], in [10], in [8] and in [9].
Take `CC(O)CN` (stereo not drawn): the compound was called inactive in experiment [1], in experiment [2], in experiment [3], in [4], in experiment [5] and in experiment [6]. The outcome in [7], in [10], in experiment [8] and in experiment [9] was inactive.
Take `Nc1ccn([C@H]2CC[C@@H](CO)O2)c(=O)n1`: the compound was called inactive in experiment [1], in experiment [2], in experiment [3], in experiment [4], in experiment [5] and in [6]. For the same compound, the outcome in experiment [7], in [8] and in [9] was inactive.
Turning to `CC(C)(C)c1cc(CCC(=O)OCCSCCOC(=O)CCc2cc(C(C)(C)C)c(O)c(C(C)(C)C)c2)cc(C(C)(C)C)c1O`, the result in [1], in [2], in experiment [3], in [4], in experiment [5] and in experiment [6] was inactive. Further, the compound was called inactive in [7], in [10], in experiment [8] and in [9].
